# According to PubChem BioAssay (Tox21):
# Records with an inconclusive call do not appear. Where a call stands in place of a potency, no number is given. Active and inactive are the calls of the source. Calls come from the whole dose curve.
# Assay: qHTS assay for small molecules that induce genotoxicity in human embryonic kidney cells expressing luciferase-tagged ATAD5 - cell viability (AID 651634); note: nearly all actives have a fitted effect of over 25% in size
# Conditions: HEK293T ATAD5-luc cells viability, CellTiter-Fluor, 15.5 h; series mostly up to 83.3 µM
# Description: National Center for Advancing Translational Sciences [NCATS]
# NIH Chemical Genomics Center [NCGC]
# U.S. Environmental Protection Agency [EPA]
# National Institutes of Environmental Health Sciences [NIEHS]
# National Toxicology Program [NTP]
# U.S. Food and Drug Administration [FDA]
# Enhanced Level of Genome Instability Gene 1 (ELG1; human ATAD5) protein levels increase in response to various types of DNA damage. Using a luciferase reporter-gene tagged with ElG1, a cell-based assay [developed by Kyungjae Myung, NHGRI, NIH] was used to measure the induction of ATAD5 in human embryonic kidney cells (HEK293T). So, increase in luciferase activity can be used to identify the compounds that cause genetic stress. In addition to genotoxicity, these cells were also used to test for cytotoxicity by measuring the protease activity within live cells.
# Tox21 Assay Protocol Summary:
# For cytotoxicity screening, 2,000 cells in 5 uL/well were dispensed into white, solid-bottom 1536-well plates using a Multidrop Combi (Thermo Scientific) dispenser. Following transfer of 23 nL compound or DMSO vehicle by a pin tool, the plates were incubated 15.5 hr at 37C and 5% CO2. 1 ul CellTiter-Fluor reagent (Promega, Madison, WI) was then added to each plate and following 30 min incubation at 37C, fluorescence intensity was quantified on a ViewLux CCD-based plate reader.
row,Structure (SMILES),Potency
1,O=C1CCC(=O)N1Cl,inactive
2,CC(C)CO,inactive
3,CCC/C=C(\C=O)CC,inactive
4,CC(C)(C)NC[C@H](O)COc1cccc2c1CCCC2=O,inactive
5,OC1OCCOC1O (stereo not given),inactive
6,C[C@@H](O)C(=O)O,inactive
7,[O]=[Mo](=[O])=[O],inactive
8,CCC(C)C(C)=O (stereo not given),inactive
9,CCCCC1CCC(O)CC1 (stereo not given),inactive
10,c1ccc2c(CC3=NCCN3)cccc2c1,inactive
11,CC(=O)CC(=O)OC(C)(C)C,inactive
12,O=C(Cn1ccnc1[N+](=O)[O-])NCc1ccccc1,inactive
13,NCc1ccc(S(N)(=O)=O)cc1,inactive
14,CC1CC(=O)CC(C)(C)C1 (stereo not given),inactive
15,CCCCCc1cccc(=O)o1,inactive
16,CC1(C)[C@H]2CC[C@](C)(C2)[C@H]1O,inactive
17,O=C(O)CSCC(=O)NC1CCSC1=O (stereo not given),inactive
18,CN(C)CC/C=C1/c2ccccc2COc2ccc(CC(=O)O)cc21,inactive
19,CCC(C)C(=O)OCCc1ccccc1 (stereo not given),inactive
20,CCCCCCC1(C)CCC(=O)O1 (stereo not given),inactive

row,Structure (SMILES),Potency
1,C=CCCCC,inactive
2,C=CC/C=C/C,inactive
3,CCCC(=O)OC/C=C(\C)CCC=C(C)C,inactive
4,CC/C=C\CCOC(=O)c1ccccc1O,inactive
5,CN(C)CCN(C)CCO,inactive
6,O=C=NCC1CCCC(CN=C=O)C1 (stereo not given),inactive
7,CC(C)[C@H]1CC[C@H](C)C[C@@H]1O,inactive
8,O/N=C/C=N/O,inactive
9,CC(C)c1ccc(C=O)cc1,inactive
10,COC(=O)c1ccccc1C(=O)O,inactive
11,O=C(O)CCCCCC(=O)O,inactive
12,Cc1c(NC(=O)c2cccnc2)c(=O)n(-c2ccccc2)n1C,inactive
13,C=CCSSCCC,inactive
14,O=NN(CCCl)C(=O)NC1CCCCC1,inactive
15,Cc1ccc(C)c([N+](=O)[O-])c1,inactive
16,CCCCCCCCCCCCCBr,inactive
17,CC(C)OC(=O)CCC(=O)OC(C)C,inactive
18,OCC1(CO)COCOC1,inactive
19,CC1(C)Cc2cccc(N)c2O1,inactive
20,CC/C(C)=N\O[Si](C)(O/N=C(\C)CC)O/N=C(\C)CC,inactive
